# Laboratory results from the supplement of paper PMC8728848.
# The sample as a whole holds a higher share of the strongest signals than the screen did.
# What was measured:
# Test in all cases: glycan array binding signal (z-score within array); higher = stronger binding
# Settings in all cases: glycan notation: IUPAC condensed, linker removed
# [1] = target: Fuc(a1-2)Gal(b1-3)GlcNAc(b1-3)[Gal(b1-4)GlcNAc(b1-6)]Gal(b1-4)Glc
# Outline: (§1)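 Glycan array binding is given as a within-array Z-score, which can be read as non-binding when negative. The arrays, 3228 of them, came from the Consortium for Functional Glycomics database and were retained only where the protein sequence was available. Z-scores were averaged across arrays of the same protein sequence at different concentrations or buffers and across linkers.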
# [2] = target: Fuc(a1-2)Gal(b1-4)GlcNAc(b1-2)Man(a1-3)[Fuc(a1-2)Gal(b1-4)GlcNAc(b1-2)Man(a1-6)]Man(b1-4)GlcNAc(b1-4)[Fuc(a1-6)]GlcNAc
# Outline: as §1
# [3] = target: Fuc(a1-2)Gal(b1-4)GlcNAc(b1-3)Gal(b1-4)GlcNAc(b1-2)Man(a1-3)[Fuc(a1-2)Gal(b1-4)GlcNAc(b1-3)Gal(b1-4)GlcNAc(b1-2)Man(a1-6)]Man(b1-4)GlcNAc(b1-4)GlcNAc
# Outline: as §1
# [4] = target: Fuc(a1-2)Gal(b1-4)GlcNAc(b1-3)[Fuc(a1-2)Gal(b1-4)GlcNAc(b1-6)]GalNAc
# Outline: as §1
# [5] = target: Fuc(a1-2)Gal(b1-4)[Fuc(a1-3)]GlcNAc(b1-3)[Neu5Ac(a2-6)Gal(b1-4)GlcNAc(b1-6)]Gal(b1-4)Glc
# Outline: as §1
# [6] = target: Fuc(a1-2)[Gal(a1-3)]Gal(b1-3)GlcNAc(b1-3)GalNAc
# Outline: as §1
# [7] = target: Fuc(a1-2)[GalNAc(a1-3)]Gal(b1-3)GalNAc(b1-3)Gal(a1-4)Gal(b1-4)Glc
# Outline: as §1
# [8] = target: Fuc(a1-2)[GalNAc(a1-3)]Gal(b1-3)GlcNAc(b1-2)Man(a1-3)[Fuc(a1-2)[GalNAc(a1-3)]Gal(b1-3)GlcNAc(b1-2)Man(a1-6)]Man(b1-4)GlcNAc(b1-4)GlcNAc
# Outline: as §1
# [9] = target: Fuc(a1-2)[GalNAc(a1-3)]Gal(b1-4)[Fuc(a1-3)]GlcNAc
# Outline: as §1
# [10] = target: Fuc(a1-2)[GalNAc(a1-3)]Gal(b1-4)[Fuc(a1-3)]GlcNAc(b1-3)GalNAc
# Outline: as §1
# [11] = target: Fuc(a1-3)[Gal(b1-4)]Glc6S
# Outline: as §1
# [12] = target: Fuc(a1-3)[Gal(b1-4)]GlcNAc(b1-6)GalNAc
# Outline: as §1
# [13] = target: Fuc(a1-3)[Gal(b1-4)]GlcNAc(b1-6)[Gal(b1-3)GlcNAc(b1-3)]Gal(b1-4)Glc
# Outline: as §1
# [14] = target: Fuc(a1-3)[Gal3S(b1-4)]GlcNAc6S
# Outline: as §1
# [15] = target: Fuc(a1-3)[GalNAc(b1-4)]GlcNAc
# Outline: as §1
# [16] = target: Gal(a1-3)Gal(b1-4)GlcNAc
# Outline: as §1
# [17] = target: Gal(a1-4)Gal(b1-4)Glc
# Outline: as §1
# [18] = target: Gal(b1-3)GalNAc(a1-3)[Fuc(a1-2)]Gal(b1-4)GlcNAc
# Outline: as §1
# [19] = target: Gal(b1-4)GlcNAc(b1-2)[Gal(b1-4)GlcNAc(b1-6)]Man(a1-6)[GlcNAc(b1-4)][Gal(b1-4)GlcNAc(b1-2)[Gal(b1-4)GlcNAc(b1-4)]Man(a1-3)]Man(b1-4)GlcNAc(b1-4)[Fuc(a1-6)]GlcNAc
# Outline: as §1
# [20] = target: Gal(b1-4)GlcNAc(b1-3)Gal(b1-4)GlcNAc(b1-2)Man(a1-3)[Gal(b1-4)GlcNAc(b1-3)Gal(b1-4)GlcNAc(b1-2)Man(a1-6)]Man(b1-4)GlcNAc(b1-4)GlcNAc
# Outline: as §1
# [21] = target: Gal(b1-4)GlcNAc(b1-3)Gal(b1-4)GlcNAc(b1-3)Gal(b1-4)GlcNAc
# Outline: as §1
# [22] = target: Gal(b1-4)GlcNAc(b1-3)Gal(b1-4)GlcNAc(b1-6)[Gal(b1-3)]GalNAc
# Outline: as §1
# [23] = target: Gal(b1-4)GlcNAc(b1-6)GalNAc
# Outline: as §1
# [24] = target: Gal3S6S(b1-4)GlcNAc
# Outline: as §1
# [25] = target: GalNAc(b1-3)Gal(a1-4)Gal(b1-4)GlcNAc
# Outline: as §1
# [26] = target: GalNAc(b1-4)GlcNAc
# Outline: as §1
# [27] = target: Glc(a1-6)Glc(a1-6)Glc(a1-6)Glc
# Outline: as §1
# [28] = target: GlcNAc(a1-4)Gal(b1-4)GlcNAc
# Outline: as §1
# [29] = target: GlcNAc(b1-2)[GlcNAc(b1-4)]Man(a1-3)[GlcNAc(b1-4)][GlcNAc(b1-2)[GlcNAc(b1-6)]Man(a1-6)]Man(b1-4)GlcNAc(b1-4)[Fuc(a1-6)]GlcNAc
# Outline: as §1
# [30] = target: GlcNAc(b1-2)[GlcNAc(b1-6)]Man(a1-6)[GlcNAc(b1-2)Man(a1-3)]Man(b1-4)GlcNAc(b1-4)[Fuc(a1-6)]GlcNAc
# Outline: as §1
# [31] = target: GlcNAc(b1-3)Gal(b1-4)GlcNAc(b1-2)Man(a1-3)[GlcNAc(b1-3)Gal(b1-4)GlcNAc(b1-2)Man(a1-6)]Man(b1-4)GlcNAc(b1-4)GlcNAc
# Outline: as §1
# [32] = target: GlcNAc(b1-3)Gal(b1-4)GlcNAc(b1-3)Gal(b1-4)GlcNAc(b1-3)GalNAc
# Outline: as §1
# [33] = target: GlcNAc(b1-6)Gal(b1-4)GlcNAc
# Outline: as §1
# [34] = target: Man(a1-2)Man(a1-2)Man(a1-3)Man
# Outline: as §1
# [35] = target: Man(a1-3)[Man(a1-6)]Man(b1-4)GlcNAc(b1-4)[Fuc(a1-6)]GlcNAc
# Outline: as §1
# [36] = target: Neu5Ac(a2-3)Gal(b1-4)GlcNAc(b1-2)[Neu5Ac(a2-3)Gal(b1-4)GlcNAc(b1-6)]Man(a1-6)[Neu5Ac(a2-3)Gal(b1-4)GlcNAc(b1-2)Man(a1-3)][GlcNAc(b1-4)]Man(b1-4)GlcNAc(b1-4)GlcNAc
# Outline: as §1
# [37] = target: Neu5Ac(a2-3)Gal(b1-4)GlcNAc(b1-3)Gal(b1-4)GlcNAc
# Outline: as §1
# [38] = target: Neu5Ac(a2-3)Gal(b1-4)GlcNAc(b1-3)Gal(b1-4)GlcNAc(b1-3)[Neu5Ac(a2-3)Gal(b1-4)GlcNAc(b1-3)Gal(b1-4)GlcNAc(b1-6)]GalNAc
# Outline: as §1
# [39] = target: Neu5Ac(a2-3)Gal(b1-4)[Fuc(a1-3)]GlcNAc(b1-3)GalNAc
# Outline: as §1
# [40] = target: Neu5Ac(a2-3)Gal(b1-4)[Fuc(a1-3)]GlcNAc(b1-6)[Gal(b1-3)]GalNAc
# Outline: as §1
# [41] = target: Neu5Ac(a2-3)GalNAc
# Outline: as §1
# [42] = target: Neu5Ac(a2-6)Gal(b1-4)GlcNAc(b1-2)Man(a1-3)[GlcNAc(b1-4)][Neu5Ac(a2-6)Gal(b1-4)GlcNAc(b1-2)Man(a1-6)]Man(b1-4)GlcNAc(b1-4)GlcNAc
# Outline: as §1
# [43] = target: Neu5Ac(a2-6)Gal(b1-4)GlcNAc(b1-2)Man(a1-6)Man(b1-4)GlcNAc(b1-4)GlcNAc
# Outline: as §1
# [44] = target: Neu5Ac(a2-6)Gal(b1-4)GlcNAc(b1-3)GalNAc
# Outline: as §1
# [45] = target: Neu5Gc(a2-3)Gal(b1-4)GlcNAc(b1-3)Gal(b1-4)GlcNAc(b1-2)Man(a1-3)[Neu5Gc(a2-3)Gal(b1-4)GlcNAc(b1-3)Gal(b1-4)GlcNAc(b1-2)Man(a1-6)]Man(b1-4)GlcNAc(b1-4)GlcNAc
# Outline: as §1
binder,measurement,setting,value
"SRA-1 (Homo sapiens), P21757 (protein) MEQWDHFHNQQEDTDSCSESVKFDARSMTALLPPNPKNSPSLQEKLKSFKAALIALYLLVFAVLIPLIGIVAAQLLKWETKNCSVSSTNANDITQSLTGKGNDSEEEMRFQEVFMEHMSNMEKRIQHILDMEANLMDTEHFQNFSMTTDQRFNDILLQLSTLFSSVQGHGNAIDEISKSLISLNTTLLDLQLNIENLNGKIQENTFKQQEEISKLEERVYNVSAEIMAMKEEQVHLEQEIKGEVKVLNNITNDLRLKDWEHSQTLRNITLIQGPPGPPGEKGDRGPTGESGPRGFPGPIGPPGLKGDRGAIGFPGSRGLPGYAGRPGNSGPKGQKGEKGSGNTLTPFTKVRLVGGSGPHEGRVEILHSGQWGTICDDRWEVRVGQVVCRSLGYPGVQAVHKAAHFGQGTGPIWLNEVFCFGRESSIEECKIRQWGTRACSHSEDAGVTCTL",glycan array binding signal (z-score),[1],-0.462
same,glycan array binding signal (z-score),[2],-0.606
same,glycan array binding signal (z-score),[3],0.064
same,glycan array binding signal (z-score),[4],1.17
same,glycan array binding signal (z-score),[5],0.274
same,glycan array binding signal (z-score),[6],-0.365
same,glycan array binding signal (z-score),[7],-0.415
same,glycan array binding signal (z-score),[8],0.613
same,glycan array binding signal (z-score),[9],1.28
same,glycan array binding signal (z-score),[10],21.8
same,glycan array binding signal (z-score),[11],1.43
same,glycan array binding signal (z-score),[12],-0.092
same,glycan array binding signal (z-score),[13],-0.456
same,glycan array binding signal (z-score),[14],0.048
same,glycan array binding signal (z-score),[15],1
same,glycan array binding signal (z-score),[16],-0.529
same,glycan array binding signal (z-score),[17],4.58
same,glycan array binding signal (z-score),[18],0.047
same,glycan array binding signal (z-score),[19],-0.205
same,glycan array binding signal (z-score),[20],0.208
same,glycan array binding signal (z-score),[21],-0.32
same,glycan array binding signal (z-score),[22],-0.129
same,glycan array binding signal (z-score),[23],0.967
same,glycan array binding signal (z-score),[24],0.399
same,glycan array binding signal (z-score),[25],1.15
same,glycan array binding signal (z-score),[26],1.24
same,glycan array binding signal (z-score),[27],0.295
same,glycan array binding signal (z-score),[28],-0.118
same,glycan array binding signal (z-score),[29],-0.311
same,glycan array binding signal (z-score),[30],0.625
same,glycan array binding signal (z-score),[31],-0.204
same,glycan array binding signal (z-score),[32],0.215
same,glycan array binding signal (z-score),[33],0.773
same,glycan array binding signal (z-score),[34],-0.235
same,glycan array binding signal (z-score),[35],-0.293
same,glycan array binding signal (z-score),[36],-0.583
same,glycan array binding signal (z-score),[37],0.027
same,glycan array binding signal (z-score),[38],0.253
same,glycan array binding signal (z-score),[39],1.05
same,glycan array binding signal (z-score),[40],1.18
same,glycan array binding signal (z-score),[41],-0.364
same,glycan array binding signal (z-score),[42],-0.341
same,glycan array binding signal (z-score),[43],0.243
same,glycan array binding signal (z-score),[44],-0.285
same,glycan array binding signal (z-score),[45],0.684
